Results as given in PubChem BioAssay (NCATS).
Results filed as inconclusive are left out. Activity calls are given as the source filed them. Calls come from the whole dose curve; as a rule, active = well fitted inhibition curve with a large enough effect; inconclusive = small, poorly fitted or top-dose-only effect; inactive = flat fitted curve, though single readings scatter.

Columns and labels:
Assay in all cases: qHTS profiling for inhibitors of Plasmodium falciparum proliferation (AID 504749); note: nearly all actives have a fitted effect of over 60% in size
Settings in all cases: P. falciparum in erythrocytes, SYBR Green DNA, 72 h; series mostly up to 28.7 µM
[1] = system: CP305
Method in brief: (§1)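 SYBR Green fluorescence (ex 485 nm, em 535 nm) reports parasite DNA after 72 h compound exposure of infected red cells at 0.3% parasitemia, 2.5% hematocrit; signal normalized to 0.29 uM artemisinin and vehicle wells.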

[2] = system: CP315
Method in brief: as §1

[3] = system: CP325
Method in brief: as §1

[4] = system: CP329
Method in brief: as §1

[5] = system: CP335
Method in brief: as §1

[6] = system: DFO2036
Method in brief: as §1

[7] = system: DIV14
Method in brief: as §1

[8] = system: DIV17
Method in brief: as §1

[9] = system: DIV30
Method in brief: as §1

[10] = system: Dd2
Method in brief: as §1

Measured: Potency
Potency is the fitted concentration of half-maximal effect.

O=P(O)(O)CP(=O)(O)O
inactive: all assays above

C=CC(C)(O)CC/C=C(\C)CCC=C(C)C (stereo not given)
inactive: all assays above

CC(=O)[C@H]1CC[C@H]2[C@@H]3C=CC4=CC(=O)CC[C@@]4(C)[C@H]3CC[C@]12C
inactive: all assays above

O=C(O)c1ccc(NC(=O)[C@H](Cc2ccc(O)cc2)NC(=O)c2ccccc2)cc1
inactive: all assays above

CC(C)(Oc1ccc(C2CCCc3ccccc32)cc1)C(=O)O (stereo not given)
inactive: all assays above

Cc1cc(=O)c(C(=O)N[C@@H](C(=O)N[C@@H]2C(=O)N3C(C(=O)O)=C(CSc4nnnn4C)CS[C@H]23)c2ccc(O)cc2)c[nH]1
inactive: all assays above

CC1(C)S[C@@H]2[C@H](NC(=O)C3(N)CCCCC3)C(=O)N2[C@H]1C(=O)O
inactive: all assays above

CC(CC=O)CCCC(C)(C)O (stereo not given)
inactive: all assays above

C[C@H](CCCC(C)(C)O)[C@H]1CC[C@H]2[C@@H]3CC=C4C[C@@H](O)CC[C@]4(C)[C@H]3CC[C@]12C
active: [10] 15.8 µM
inactive: all other assays above

CN1C(=O)C[C@@H](C(=O)N[C@@H](Cc2cnc[nH]2)C(=O)N2CCC[C@H]2C(N)=O)NC1=O
inactive: all assays above

C=Cc1ccc(S(=O)(=O)O)cc1
inactive: all assays above

O=C(NCCNCC(O)COc1ccc(O)cc1)N1CCOCC1 (stereo not given)
inactive: all assays above

NCC(O)CC(=O)O (stereo not given)
inactive: all assays above

O=C1CCC(=O)N1CO
inactive: all assays above

CCCC(=O)O
inactive: all assays above

CCCCCCCCCCCCCCCCCC(=O)OCC(C)O (stereo not given)
inactive: all assays above

CCCCC(CC)CCC(CC(C)C)OS(=O)(=O)O (stereo not given)
inactive: all assays above

CN1C(=O)OC(C)(C)C1=O
inactive: all assays above

CN1C(C(=O)Nc2ccccn2)C(=O)c2sc(Cl)cc2S1(=O)=O (stereo not given)
inactive: all assays above

CC(C)Cc1ccc([C@@H](C)C(=O)NS(C)(=O)=O)cc1
inactive: all assays above

NC(=O)[C@H]1O[C@@H](O)[C@H](O)[C@@H](O)[C@@H]1O
inactive: all assays above

O=C1c2ccccc2C(=O)c2c1ccc(O)c2O
inactive: all assays above

CC/C=C\C/C=C\C/C=C\C/C=C\C/C=C\CCCC(=O)O
inactive: all assays above

COc1ccc(C(=O)c2ccc(C)cc2)c(O)c1
inactive: all assays above

O=C(O)Cc1nn(Cc2ccc(Br)cc2F)c(=O)c2ccccc12
inactive: all assays above

CCCOC(=O)c1ccccc1O
inactive: all assays above

CNC(=O)OCc1cccc(COC(=O)NC)n1
inactive: all assays above

OC[C@H]1O[C@@H]2O[C@H]3[C@H](O)[C@@H](O)[C@@H](O[C@H]4[C@H](O)[C@@H](O)[C@@H](O[C@H]5[C@H](O)[C@@H](O)[C@@H](O[C@H]6[C@H](O)[C@@H](O)[C@@H](O[C@H]7[C@H](O)[C@@H](O)[C@@H](O[C@H]1[C@H](O)[C@H]2O)O[C@@H]7CO)O[C@@H]6CO)O[C@@H]5CO)O[C@@H]4CO)O[C@@H]3CO
inactive: all assays above

Cc1c(Cl)cccc1Nc1ncccc1C(=O)O
inactive: all assays above

Nc1nccs1
inactive: all assays above

Cc1cccc(C)c1NC(=O)C1CCCCN1C (stereo not given)
inactive: all assays above

COc1cc(S(C)=O)ccc1-c1nc2ncccc2[nH]1 (stereo not given)
inactive: all assays above

C[C@H](N)C(=O)N[C@@H](C)P(=O)(O)O
inactive: all assays above

O=C1c2ccccc2C(=O)C1c1ccc(Cl)cc1
inactive: all assays above

COc1ccc(/C=N/NC(=O)c2ccncc2)c(C(=O)O)c1OC
inactive: all assays above

NCC[C@H](O)C(=O)N[C@@H]1C[C@H](N)[C@@H](O[C@H]2O[C@H](CN)CC[C@H]2N)[C@H](O)[C@H]1O[C@H]1O[C@H](CO)[C@@H](O)[C@H](N)[C@H]1O
inactive: all assays above

CC(C)(COP(=O)(O)OP(=O)(O)OC[C@H]1O[C@@H](n2cnc3c(N)ncnc32)[C@H](O)[C@@H]1OP(=O)(O)O)C(O)C(=O)NCCC(=O)NCCS (stereo not given in full)
inactive: all assays above

C/C=C/C=C/C(=O)O
inactive: all assays above

CC(=O)Oc1cccc(C(=O)O)c1OC(C)=O
inactive: all assays above

CC(C)CCC[C@@H](C)[C@H]1CC[C@H]2[C@@H]3CC=C4C[C@@H](O)CC[C@]4(C)[C@H]3CC[C@]12C
inactive: all assays above

C[C@H](O)CN(C)C
inactive: all assays above

O=C(O)C1=C(CSc2nnnn2CS(=O)(=O)O)CS[C@@H]2[C@H](NC(=O)[C@H](O)c3ccccc3)C(=O)N12
inactive: all assays above

N=C(N)n1cccn1
inactive: all assays above

O=S(=O)(O)CC(S)CS (stereo not given)
inactive: all assays above

CCCCCCCCCCCCCC(=O)OCC(COP(=O)([O-])OCC[N+](C)(C)C)OC(=O)CCCCCCCCCCCCC (stereo not given)
inactive: all assays above
